Data published in paper PMC13494018.
Values without a mark were called inactive. The rule behind the calls is not given here.

B1: design_599_7ce25d4d-e004-4b84-a16f-baf856d943ab_1040_dldesign_0_cycle1_af2pred (protein)
chain: EKLKERYKAAAKNLEKAAESKDKNEAKALIGRAEALALNASADPAAPEIAKLADEALEAVYKDLEKGKELAKKAAEKAKEAAA
B2: design_599_7ce25d4d-e004-4b84-a16f-baf856d943ab_519_dldesign_0_cycle1_af2pred (protein)
chain: MEAALEALKKAAAEAANLVYDAADIGAEEAEKAAKEAIKKIKDTATPELAPLAKEYAEKLGKTAERLIENNKYGEELKK
B3: design_599_7ce25d4d-e004-4b84-a16f-baf856d943ab_1137_dldesign_0_cycle1_af2pred (protein)
chain: GAAAAAAAQEARQAIAEAEFAAAKGDPAAEAALEKAAAAAEKAAAADPEVGAKVKALVDKARAKVAAAKAA
B4: design_599_7ce25d4d-e004-4b84-a16f-baf856d943ab_347_dldesign_0_cycle1_af2pred (protein)
chain: AEAEKAKATADAKKEAKAFAEEAKKKAEEASKGTPEDVKKERDKVAAEFDKKIAEAAGNPEAAAAYAEARHEAKAEYDLAYVKAK
B5: design_599_7ce25d4d-e004-4b84-a16f-baf856d943ab_506_dldesign_0_cycle1_af2pred (protein)
chain: MEEEKKAIEEAKERAKEIAEKAVKEAKKAKTPKEISEAIREMVRKLRELVKEVREKYSEETAEKVKEIAAKERLKAVDEIAAAK
B6: design_599_7ce25d4d-e004-4b84-a16f-baf856d943ab_378_dldesign_0_cycle1_af2pred (protein)
chain: AAAAILAATDAEVAAILAKGAEEIAKAAKEEGPEAAKKVATEVLEKANDVIAEGGVKAGLSAKEISARINAAQKEVRAIAEKAIEAAA
B7: design_599_7ce25d4d-e004-4b84-a16f-baf856d943ab_358_dldesign_0_cycle1_af2pred (protein)
chain: HMKYIELLDRINKVSKELQEAYKEASKDPENKPKVEELAKEASELRDKGYDEPEKAEEYLKKMEELAKEMKKLAKE
B8: design_599_7ce25d4d-e004-4b84-a16f-baf856d943ab_1363_dldesign_0_cycle1_af2pred (protein)
chain: GEAEKAARYLKLAEELAAEVKKNYDNAEKLKEIAREAREAAKEAPESVKPVLAKVAQDAYEARAEAERNASLN
B9: design_599_7ce25d4d-e004-4b84-a16f-baf856d943ab_160_dldesign_0_cycle1_af2pred (protein)
chain: AVKEQTEKTVAATRAAAEAVPEYGEELEKGARVIERLVKDGFLEGAIDVANAIAKFSREVAAEVSEEQAAILKEAADLAEELAKLAK
B10: design_599_7ce25d4d-e004-4b84-a16f-baf856d943ab_718_dldesign_0_cycle1_af2pred (protein)
chain: SELTEKVNKEADELRKRAREIGETARRLAEEAAKHDPAAAEEIRRLASLSIQKLFEGDEEEAERYWEEAVALAKAAVA
B11: design_599_7ce25d4d-e004-4b84-a16f-baf856d943ab_1590_dldesign_0_cycle1_af2pred (protein)
chain: MEEAVKKVKELGKEALKRIEEAGKGTPEELEKKSAEVAKEFDAKVEELASKSSPEAAKAILEEAAKARKEMQETYKKALEQAKKNA
B12: design_599_7ce25d4d-e004-4b84-a16f-baf856d943ab_748_dldesign_0_cycle1_af2pred (protein)
chain: SKEEIKKQSELMKKATRYVKEAGKAAKVLGEEGKKKVEEMVKLRDQAADSDVETAKKLTEEIEKEAEEVIKKAEEKEK
B13: design_599_7ce25d4d-e004-4b84-a16f-baf856d943ab_1476_dldesign_0_cycle1_af2pred (protein)
chain: GEELEKLKKRAEKLLEEGKKKAKEDPEEGRKVAKEIRAEGKAHPEGKEAFAKAAAEVYQYIAEEEQKERLKKN
B14: design_599_7ce25d4d-e004-4b84-a16f-baf856d943ab_1357_dldesign_0_cycle1_af2pred (protein)
chain: EEEERRREERAREAREAAEEAKALAEKVKANPKATQEEIDKLNQLALQAEVAEEAIREGYAVEAAERRAREALEEAKKIAEEAEKKAA
B15: design_599_7ce25d4d-e004-4b84-a16f-baf856d943ab_1672_dldesign_0_cycle1_af2pred (protein)
chain: TPSPELAAKITAATDEILELADKNIEEGGENLDEVEKTATEKGKELGMTKLANALIKSAKIGVELQKKTK
B16: design_599_7ce25d4d-e004-4b84-a16f-baf856d943ab_1166_dldesign_0_cycle1_af2pred (protein)
chain: AEELYEKAKKLLTEAIFGLADGTINEEEALKAIEEGRKAAEELKKLGDEEKAEELERGVRALEDMIEDIRKAE
B17: design_599_7ce25d4d-e004-4b84-a16f-baf856d943ab_1164_dldesign_0_cycle1_af2pred (protein)
chain: GKEEAYKKAKEAAEKALEKAEKALKLAKEGKIEEAAKELAEAQELRAEAEFYANKSDKEKKEELLKLIEEAKKKIKEARKVAKEKA
B18: design_599_7ce25d4d-e004-4b84-a16f-baf856d943ab_1749_dldesign_0_cycle1_af2pred (protein)
chain: MEKEEELKYGEELLKKAREEAKKKIEKAAKEGKIAEGAQEAIQVINEYSFEAAKKAKKEEVKKKIWEKGKEIKKEVVERAKELVKEQE
B19: design_599_7ce25d4d-e004-4b84-a16f-baf856d943ab_928_dldesign_0_cycle1_af2pred (protein)
chain: AAAKEEAEKRAKKALEEGEKAAKEIEKSNAEEARKIAKEFREKAKELVADPEASPEEKKALAEGAQKAYEAAAEKEAKE
B20: design_599_7ce25d4d-e004-4b84-a16f-baf856d943ab_173_dldesign_0_cycle1_af2pred (protein)
chain: SEAEKVIEEARKKAEEAREFIKKIREEGGNPEAAELALQALSHFKAAEALAKSGENLESAKKHLEEGKKLLEEAKELYE
B21: design_599_7ce25d4d-e004-4b84-a16f-baf856d943ab_1182_dldesign_0_cycle1_af2pred (protein)
chain: AAVEAALAAAEAEFDRAAAFARGAAAAAVKNPKTKAFGEEALKKLDALKAEVAAAKADPEAALKAAKAAAAEAEAIMDEALEANAKA
B22: design_599_7ce25d4d-e004-4b84-a16f-baf856d943ab_1658_dldesign_0_cycle1_af2pred (protein)
chain: EEIQKKNNFLAYAEAAIHAAEAIAKNSDEKTGKALKEEAKKVKEHEDDKEEAIKHLEKAAKIAAGHPGAPILQKRVAKAKAAA
B23: design_599_7ce25d4d-e004-4b84-a16f-baf856d943ab_290_dldesign_0_cycle1_af2pred (protein)
chain: SEARRERLRAEAEEAIEKLKEAAKQAFEAGNGEAALVAVRAAARARRLLADPATVEEGLRVAKEGLEKAEKLLKE
B24: design_599_7ce25d4d-e004-4b84-a16f-baf856d943ab_1149_dldesign_0_cycle1_af2pred (protein)
chain: DVLEKMKELVKEIIEAASKLSPDIAKIFEAAGKVALKKYEEDPEAGIKGAQKLAAVGARVALPDKEAAERLKELAKEVA
B25: design_599_7ce25d4d-e004-4b84-a16f-baf856d943ab_219_dldesign_0_cycle1_af2pred (protein)
chain: MDPAELAAAKQAEAEAIIAETKAKAEKYIEEAKKSKKYVEALQYVGRAEVLLDSTVSYLTKNVGPEAGEKAQEIADKTVKEGFEIVKK
B26: design_599_7ce25d4d-e004-4b84-a16f-baf856d943ab_360_dldesign_0_cycle1_af2pred (protein)
chain: TAAITEARDAAVEARGDVELAKAKNAKAEEYEKAAKKAEEAKKKLKEVLETVELSEEERETAERMIEAMERAAEEARKLAKEKK
B27: design_599_7ce25d4d-e004-4b84-a16f-baf856d943ab_1596_dldesign_0_cycle1_af2pred (protein)
chain: DEEIKKKAEELKKKAEELEKEAETANAEELKKLAEEAIKLASKAAQLAEYAPKELAPYAEEVENYVSDIAVKAIQKRREVEEKEKKE
B28: design_599_7ce25d4d-e004-4b84-a16f-baf856d943ab_451_dldesign_0_cycle1_af2pred (protein)
chain: EKITAVNEAEAYLEALKHAAEVLTKIDPSLKPEAEKAIKEGEKLVKEAKEGNAETAKKAAEEIRKLLKEVIELGKKAKA
B29: design_599_7ce25d4d-e004-4b84-a16f-baf856d943ab_284_dldesign_0_cycle1_af2pred (protein)
chain: AEVEAFKAAAEKYYKKAKEYFEKAKKTGSKSLYLKGASYAELALHNLENAAKAAAAKDPAEGAKLQKELKETKEELDKLYEEARKAAV
B30: design_599_7ce25d4d-e004-4b84-a16f-baf856d943ab_1788_dldesign_0_cycle1_af2pred (protein)
chain: MEEERREEGRRLAEELVEKAKKAKELAKSGEKIEEAKKLLKEAREEAKKAAKAGLLTPEELKEVADAIHEAYEAIAEGEAKK
B31: design_599_7ce25d4d-e004-4b84-a16f-baf856d943ab_441_dldesign_0_cycle1_af2pred (protein)
chain: GKKEEAEKKMKKAYEKMKKLAEEAGKAKDPKEAYEYLLKIEEVGAEAINYAAKIGDKETAREAAKKYRELFREAVKKAQAAGKA
B32: design_599_7ce25d4d-e004-4b84-a16f-baf856d943ab_1147_dldesign_0_cycle1_af2pred (protein)
chain: DAEKLMKKAKEYAELAKQAKEKGTPSSAQVAEFHAEIAEELAKKAEELDPKYKKEAEEIKKIAKEAKAVGEKADEEILKKIK
B33: design_599_7ce25d4d-e004-4b84-a16f-baf856d943ab_1610_dldesign_0_cycle1_af2pred (protein)
chain: DLKEKAKKGIELAKELIEKAKELKKKGDIIGAIAYAERAIHAAEAALKIAKKADPELAKEAKKVLEEAKKELEKIEKE
B34: design_599_7ce25d4d-e004-4b84-a16f-baf856d943ab_1731_dldesign_0_cycle1_af2pred (protein)
chain: AAADAKKIQALREKVAEAAALAKDPKTAAEAAKIAKATAKEAKEAAKAATDPAAKKAFAKVAEKAKAVAEEAEKIAKA
B35: design_599_7ce25d4d-e004-4b84-a16f-baf856d943ab_845_dldesign_0_cycle1_af2pred (protein)
chain: NELEKAAKAAEAVAKALRAAAEAGPTPESLAAVEALAKEAAKVDEAAADIARAAVAAARADPARAAEALRRGARIAKRLAEDYKKAI
B36: design_599_7ce25d4d-e004-4b84-a16f-baf856d943ab_1383_dldesign_0_cycle1_af2pred (protein)
chain: SEEEKKKKYEEAKKKMEKAGEEALKNVEDGAVVMDALATMREAVHEAEKLSPEYGKEARKLLEKYREEIKKKREEVEKKKAEEEKK
B37: design_599_7ce25d4d-e004-4b84-a16f-baf856d943ab_929_dldesign_0_cycle1_af2pred (protein)
chain: GLDAVTDALAEAFYASREIEKIDPELGKELLEYAKELAKKAIAGTPEAAKKLAEEIKKKTEEKLKEAEEKAKKE
B38: design_599_7ce25d4d-e004-4b84-a16f-baf856d943ab_1128_dldesign_0_cycle1_af2pred (protein)
chain: MLSKEASEVIKKAVKAAKKVAEAGKKLGIGEKAKKEAAKKVEEVADAVVESLEKGKEAAEKFAKEAEVLAKLAKA

Molecular target: VTCN1, Q7Z7D3
Sequence (Q7Z7D3 whole entry): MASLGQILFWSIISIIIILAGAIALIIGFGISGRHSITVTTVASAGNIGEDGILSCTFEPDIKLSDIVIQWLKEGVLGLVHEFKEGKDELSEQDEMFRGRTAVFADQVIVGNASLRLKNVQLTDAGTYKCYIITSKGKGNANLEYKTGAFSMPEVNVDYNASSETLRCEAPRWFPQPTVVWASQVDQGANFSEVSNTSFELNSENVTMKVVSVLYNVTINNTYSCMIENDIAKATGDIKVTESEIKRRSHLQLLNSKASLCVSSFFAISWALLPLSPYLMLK

| Binder | binding in a display sort |
| --- | --- |
| B1 | not found |
| B2 | not found |
| B3 | not found |
| B4 | not found |
| B5 | not found |
| B6 | not found |
| B7 | not found |
| B8 | not found |
| B9 | not found |
| B10 | not found |
| B11 | not found |
| B12 | not found |
| B13 | not found |
| B14 | not found |
| B15 | not found |
| B16 | not found |
| B17 | not found |
| B18 | not found |
| B19 | not found |

| Binder | binding in a display sort |
| --- | --- |
| B20 | not found |
| B21 | not found |
| B22 | not found |
| B23 | not found |
| B24 | not found |
| B25 | not found |
| B26 | not found |
| B27 | not found |
| B28 | not found |
| B29 | binds (active) |
| B30 | not found |
| B31 | not found |
| B32 | not found |
| B33 | not found |
| B34 | not found |
| B35 | not found |
| B36 | not found |
| B37 | not found |
| B38 | not found |
